Structures are written as SMILES. About 20 (0.8%) of roughly 2,400 compounds were called active. The list comes from a sample in which actives are over-represented; it also holds similar structures and randomly drawn compounds. Unmarked numbers belong to inactive results.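 How the source made its calls: active means AC50 no more than ten times the highest tested concentration, or full inhibition at every dose giving a flat fit (cut at about 30 µM in these data); inconclusive means flat fit with activity between 30% and 70%, or poor-quality invalid fit; inactive means AC50 more than ten times the top tested dose.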

The nature of the experiment: inhibitors of ADP-Glo detection reagents, dose response, artefact control for GSK-3a inhibitor project, biochemical, luminescence, cell-free, homogeneous (AID 463205).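 Further: kinase-free counter-screen against the ADP-Glo detection reagents only; potency is for inhibitors that reduce the luminescence signal.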 As to conditions: 5 uM ADP.
Consider `COc1ccc(/C=C/c2nc(N)nc(-c3ccccc3O)n2)cc1OC`, for which the AC50 is above 30 µM.

Turning to `CN(C)c1ccc(/C=N/NC(=O)c2ccccc2Cl)cc1`, the AC50 is above 30 µM.

For the compound `CCOc1ccc(Nc2nc(N(C)c3ccccc3)nc(N)c2[N+](=O)[O-])cc1`, the AC50 was above 30 µM.

Turning to `CCN1CCN(c2nc(Nc3cccc(F)c3)nc(N)c2[N+](=O)[O-])CC1`, the AC50 was above 30 µM.

For `O=C(COC(=O)c1ccc(F)cc1F)Nc1ccc(Cl)cn1`, the AC50 was above 30 µM.

Regarding `NS(=O)(=O)c1ccc(Nc2nc(-c3ccccc3)cs2)cc1`, the AC50 is above 30 µM.

With `NC(=O)c1ccc(NC(=O)CSc2nnc(-c3ccc4c(c3)OCO4)o2)cc1`, the AC50 was above 30 µM.

As to `Cc1cc(=O)[nH]c2cc(O)ccc12`, the AC50 was above 30 µM.

As for `Cn1c(=O)c2[nH]c(N3CCOCC3)nc2n(-c2ccccc2)c1=O`, the AC50 was above 30 µM.

On to `CN(C)C(=O)c1ccc(NC(=O)c2cc(-n3cnnc3)ccc2Cl)cc1`, for which the AC50 was above 30 µM.

Take `CC(C)(C)c1ccc(/C=C2\Oc3cc(O)ccc3C2=O)cc1`: the AC50 was above 30 µM.

Turning to `O=C(CSc1nnc(-c2ccncc2)s1)Nc1ccccc1`, the AC50 was above 30 µM.

In the case of `Cc1ccc(C(=O)O/N=C(\N)c2cccc([N+](=O)[O-])c2)cc1`, the AC50 was above 30 µM.

With `CCCCN(CC)C(=O)c1oc2ccc(S(=O)(=O)N3CCCC3)cc2c1C`, the AC50 was above 30 µM.

Regarding `CCc1c(C)c(C#N)c2nc3ccccc3n2c1NCC1CCCO1` (stereo not given), the AC50 was above 30 µM.

Turning to `CCOC(=O)c1cnc2c(C)cc(Cl)cc2c1N1CCN(C)CC1`, the AC50 is above 30 µM.

Consider `CC(/C=N/NC(=O)CSc1nc2ccccc2n1C)=C\c1ccco1`, for which the AC50 is above 30 µM.

Turning to `CCCc1[nH]nc2c1C(c1ccc(O)c(OC)c1)C(C#N)=C(N)O2` (stereo not given), the AC50 is above 30 µM.

Consider `CC(=O)N1CCN(c2ccccc2NC(=O)c2ccc(Br)o2)CC1`, for which the AC50 was above 30 µM.

As to `O=C(Nc1cccc(O)c1)c1ccc([N+](=O)[O-])cc1Cl`, the AC50 is above 30 µM.

With `COc1cc(OC)cc(C(=O)O/N=C(\N)c2ccccn2)c1`, the AC50 is above 30 µM.

Turning to `CCOC(=O)N1CCc2c(sc3[nH]c(=S)[nH]c(=S)c23)C1`, the AC50 was above 30 µM.

`CN(C)Cc1c(C(=O)N/N=C/C2CC=CCC2)nnn1-c1nonc1N` (stereo not given): the AC50 was above 30 µM.

As to `CC(=O)Nc1cccc(-c2csc(Nc3ccc(C)cn3)n2)c1`, the AC50 is above 30 µM.

For `Cc1cccc(C)c1OCC(O)CNC(C)c1ccccc1` (stereo not given), the AC50 was above 30 µM.

As to `CC1=C(C(=O)OCc2ccccc2)C(c2cccc(Br)c2)NC(=O)N1` (stereo not given), the AC50 is above 30 µM.

In the case of `N#Cc1c(NC(=O)CSc2n[nH]c(N)n2)oc(-c2ccccc2)c1-c1ccccc1`, the AC50 was above 30 µM.

On to `COc1ccc(OC)c(/C=C2\Oc3cc(OCC(=O)N4CCC[C@H]4C(=O)O)ccc3C2=O)c1`, for which the AC50 was above 30 µM.

On to `COc1ccc(C2C3(C#N)C(N)=NC(OC)(OC)C23C#N)cc1` (stereo not given), for which the AC50 is above 30 µM.

Take `C=CCSc1ncnc2c1oc1nc3c(cc12)COC(C)(C)C3`: the AC50 is above 30 µM.

In the case of `COc1ccc(C(=O)c2ccccc2Cl)cc1`, the AC50 is above 30 µM.

`COc1ccccc1/C=N/NC(=O)c1nnn(-c2nonc2N)c1-c1cccs1`: the AC50 is above 30 µM.

With `Cc1ccc(NC(=O)CSc2nnc(-c3ccncc3)o2)cc1`, the AC50 is above 30 µM.

`COc1ccc(/C=C/c2nc(N)nc(-c3ccccc3O)n2)cc1`: the AC50 was above 30 µM.

For the compound `CC(C)c1cc(C(N)=O)c(NC(=O)C2CCC2)s1`, the AC50 was above 30 µM.

As to `COc1ccc(O)c(-c2nc(N)nc(N)n2)c1`, the AC50 is above 30 µM.

Take `NC(=O)c1ccsc1NC(=O)C1CC1`: the AC50 was above 30 µM.

On to `Nc1ncnc2c1ncn2[C@@H]1O[C@H](COS(=O)(=O)O)[C@@H](O)[C@H]1O`, for which the AC50 is above 30 µM.

Turning to `CC(C)=CC(=O)NCc1c(Cl)cccc1-n1cccc1`, the AC50 is above 30 µM.

Turning to `COc1cccc(C(=O)O/N=C(\N)c2ccccn2)c1`, the AC50 is 18.9 µM (active).

For the compound `CC(OC(=O)Cc1c[nH]c2ccccc12)C(=O)c1ccccc1` (stereo not given), the AC50 was above 30 µM.

Consider `COc1cccc(/C=N/n2cncn2)c1OCC#N`, for which the AC50 was above 30 µM.

`COc1ccc(C(=O)O/N=C(\N)c2ccccn2)c(OC)c1`: the AC50 was above 30 µM.

Consider `COc1ccc(-c2cn3cccnc3n2)cc1NC(=O)C(C)C`, for which the AC50 is above 30 µM.

Turning to `OCc1cn(-c2ccccc2)nn1`, the AC50 was above 30 µM.

In the case of `COc1ccccc1OCC(=O)Nc1sc2c(c1C(N)=O)CCC2`, the AC50 was above 30 µM.

Turning to `CCOC(=O)c1nnn(-c2ccc(OC)cc2)c1N`, the AC50 was above 30 µM.

Regarding `CC(C)N=C(NC#N)SCc1ccc(F)cc1`, the AC50 is above 30 µM.

As to `COc1ccccc1CC(=O)N1CCOCC1`, the AC50 is above 30 µM.

In the case of `Cc1ccc2c(c1)COc1c3ccc(C(=O)N4CCOCC4)cc3nn1-2`, the AC50 is above 30 µM.

Turning to `COc1ccc(C(=O)c2sc3nc(-c4ccc(OC)cc4)ccc3c2N)cc1`, the AC50 was above 30 µM.

As for `Cc1cccc(/C(N)=N/OC(=O)c2ccc3c(c2)OCO3)c1`, the AC50 was 27.3 µM (active).

Consider `Cc1cc(NC(=O)CCSc2nc(-c3ccco3)cc(C(F)(F)F)n2)n(-c2ccccc2)n1`, for which the AC50 is above 30 µM.

In the case of `Fc1ccc(Nc2ncnc3ccccc23)cc1`, the AC50 was above 30 µM.

With `Cc1nnc(SCC(=O)N2c3ccccc3CC2C)s1` (stereo not given), the AC50 was above 30 µM.

As for `O=C(c1ccc2c3n(nc2c1)-c1ccc(Cl)cc1CO3)N1CCOCC1`, the AC50 is above 30 µM.

On to `Cc1nc(NCC2CCCO2)nc2c1C(=O)CC(C)(C)C2` (stereo not given), for which the AC50 was above 30 µM.

Regarding `COCCNC(=O)c1ccc(Cn2c(=S)[nH]c3cc4c(cc3c2=O)OCO4)cc1`, the AC50 is above 30 µM.

Regarding `COc1ccc(NC(=O)CSc2nnc(-c3cccc(O)c3)o2)cc1`, the AC50 is above 30 µM.

Consider `CCN1CCN(c2nc(Nc3cccc(OC)c3)nc(N)c2[N+](=O)[O-])CC1`, for which the AC50 was above 30 µM.

Regarding `COc1ccc(NC(=O)Nc2ccc(F)cc2F)c(C)c1`, the AC50 was above 30 µM.

In the case of `C=CC(=O)Nc1sc2c(c1C(N)=O)CCCC2`, the AC50 is above 30 µM.

For the compound `COCc1c(C(=O)N/N=C\c2cccnc2)nnn1-c1nonc1N`, the AC50 is above 30 µM.

Turning to `O=C(COC(=O)c1cccc(S(=O)(=O)N2CCOCC2)c1)Nc1ncc(Cl)cc1Cl`, the AC50 is above 30 µM.

As to `Cc1nc2ncnn2c(C)c1Cc1c(Cl)cccc1Cl`, the AC50 was above 30 µM.

On to `COc1ccc2cc(C(=O)NCc3ccco3)c(=O)oc2c1`, for which the AC50 is above 30 µM.

For `Cc1nc2ccccc2n2c(-c3ccccc3)c3c(=O)n(C)c(=O)n(C)c3c12`, the AC50 is above 30 µM.

`COc1ccccc1NC(=O)Nc1ccccc1Br`: the AC50 is above 30 µM.

As for `CC(=O)Nc1sc2c(c1C(N)=O)CCCC2`, the AC50 is above 30 µM.

Take `COc1ccc(/C=C/c2nc3ccccc3n2C)cc1`: the AC50 was 14.3 µM (active).

As to `Clc1cccc(/C=N/Nc2ncnc3ccccc23)c1`, the AC50 is above 30 µM.

For the compound `C(=N\Nc1ncnc2sc3c(c12)CCC3)/c1ccncc1`, the AC50 is above 30 µM.

As for `CN(C)c1ccc(Nc2nc(N)c3ccccc3n2)cc1`, the concentration at half-maximal activity (AC50) was 22.8 µM (active).

On to `CCn1c2ccc(F)cc2c2nc3ccccc3nc21`, for which the AC50 is above 30 µM.

For `CCNc1cc(N2CCCC2)ccc1[N+](=O)[O-]`, the AC50 is above 30 µM.

With `CCNc1nc(NCC)nc(C(=O)OCCO)n1`, the AC50 was above 30 µM.

Take `CC1(C)Cc2cccc(C(=O)NCc3ccco3)c2O1`: the AC50 is above 30 µM.

Take `CCOC(=O)c1cnn(C)c1NC(=O)c1ccc(Cl)cc1Cl`: the AC50 is above 30 µM.

On to `CCCOc1ccc(-c2nnc(N)s2)cc1`, for which the AC50 is above 30 µM.

Take `O=C(CSc1nnc(-c2ccc(O)cc2)o1)Nc1ccccc1Br`: the AC50 was above 30 µM.

On to `c1cncc(-c2nc(NCC3COc4ccccc4O3)c3ccccc3n2)c1` (stereo not given), for which the AC50 was above 30 µM.

Consider `O=C(c1ccc(Cn2cnnn2)cc1)N1CCCC(Nc2ccc(F)cc2)C1` (stereo not given), for which the AC50 was above 30 µM.

In the case of `COCCOC(=O)c1[nH]c2c(c1C)C(=O)CC(c1cc(OC)c(OC)c(OC)c1)C2` (stereo not given), the AC50 was above 30 µM.

Regarding `CCn1c(C)nc2cc(-c3nc4n(n3)Cc3ccccc3-4)ccc21`, the AC50 was 24.3 µM (active).

As for `COc1cccc(NC(=O)[C@@H]2CCCN2S(=O)(=O)c2cccc3cccnc23)c1`, the AC50 was above 30 µM.

Take `Cc1occc1C(=O)N/N=C/c1ccc(N(C)C)cc1`: the concentration at half-maximal activity (AC50) is 28.1 µM (active).

On to `Cc1cc(NC(=O)COC(=O)c2cc(S(=O)(=O)N3CCOCC3)ccc2N2CCCCC2)no1`, for which the AC50 is above 30 µM.

Turning to `CCOC(=O)c1[nH]c2c(c1C)C(=O)CC(c1ccc(OC)c(OC)c1)C2` (stereo not given), the AC50 was above 30 µM.

Regarding `CCN(CC)C(=O)c1oc2ccc(S(=O)(=O)N3CCCCCC3)cc2c1C`, the AC50 was above 30 µM.

In the case of `CCCC1=C(C(=O)OCC)C(c2ccc(N(C)C)cc2)n2ncnc2N1` (stereo not given), the AC50 was above 30 µM.

For `O=c1cc(-c2ccsc2)oc2ccccc12`, the AC50 was above 30 µM.

As to `COc1ccc(CNc2ccc3cn[nH]c3c2)c(OC)c1OC`, the AC50 is above 30 µM.

With `Cc1sc2ncnc(N3CCC(C(=O)Nc4ccc(C#N)cc4)CC3)c2c1C`, the AC50 was above 30 µM.

In the case of `COc1ccc(/C=C2\Oc3cc(OCC(=O)N4CC(O)C[C@H]4C(=O)O)ccc3C2=O)cc1OC` (stereo not given in full), the AC50 was above 30 µM.

For `COc1cc(/C=N/NC(=O)c2ccoc2C)ccc1O`, the AC50 is above 30 µM.

For the origin of these results see PubChem BioAssay AID463205 (Broad Institute, 2010).
